HepG2 tox – qHTS for Inhibitors of TGF-b: Cytotox Counterscreen; HepG2 CAGA-GFP viability, ATP luminescence, 18 h; 410,000 tested, 0.76% active; Potency, µM (highest dose often 46.1 µM), most hits filed as cytotoxic
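CellTiter-Glo luminescence gave cytotoxicity after 18 hours at 37 degrees C. The cells were HepG2 CAGA-GFP in 1% FBS DMEM, stimulated with 500 pg/mL TGF-beta after compound addition. %Activity was normalised to no-cell wells (complete cell-killing) and DMSO (no toxicity), and curves were fitted and classified.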
TGFb SMAD3 inh – qHTS for Inhibitors of TGF-b; 410,000 tested, 1.2% active; HepG2 CAGA-GFP TGF-b/SMAD3 reporter, GFP fluorescence, 18 h; TGF-beta stimulated, 500 pg/mL final; AID 588855, 2011; Potency, µM (doses to about 46.1 µM), most hits filed as inhibitors; also: nearly all actives have a fitted effect of over 65% in size
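HEPG2 CAGA-GFP cells (1000/well, DMEM with 1% FBS) were pre-incubated 2 h at 37 degrees C, given compound by pin tool, then stimulated with TGF-beta at 500 pg/mL final for 18 h before per-cell GFP fluorescence imaging.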
HT1080 IDH1KD tx – qHTS for induction of synthetic lethality in tumor cells producing 2HG: qHTS for the HT-1080-IDH1KD cell line; HT-1080 IDH1 knockdown viability, ATP luminescence, 48 h; Potency, µM (doses to about 46.1 µM), hits mostly cytotoxic; 360,000 tested, 2% active; AID 686971, 2013
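Cytotoxicity counter-line: IDH1KD HT-1080, 48 h, CellTiter-Glo. Curves classed by r2, magnitude and activity.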
HT1080NT lethal – qHTS for induction of synthetic lethality in tumor cells producing 2HG: qHTS for the HT-1080-NT fibrosarcoma cell line; HT-1080-NT fibrosarcoma viability, CellTiter-Glo ATP luminescence, 48 h; Potency, µM (titrated, usually from 46.1 µM), usual class: cytotoxic; 360,000 tested, 1.6% active; AID 686970, 2013;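 also: NT is the 2HG producing partner of a matched IDH1 knockdown line; nearly all actives have a fitted effect of over 55% in size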
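HT-1080-NT fibrosarcoma cells (2HG-overproducing), 750 cells/well in RPMI with 5% FBS, dosed after 2 h and incubated 48 h at 37C. CellTiter-Glo luminescence normalized to DMSO and no-cell wells; concentration-response curves fitted and classed.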
TDP1 cell noCPT – qHTS for Inhibitors of human tyrosyl-DNA phosphodiesterase 1 (TDP1): qHTS in cells in absence of CPT | DT40 Tdp1-/- hTDP1 cells, no CPT, ATP luminescence, 48 h | Potency, µM (doses to about 46.2 µM), most hits filed as inhibitors | AID 686978, 2013 | 420,000 tested, 15% active; also: nearly all actives have a fitted effect of over 55% in size
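Seeded 400 DT40-hTDP1 cells/well (vehicle DMSO, no 20 nM CPT); pinned compounds; ≥48 hr at 37 °C; CellTiter-Glo luminescence as viability measure.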
TDP1 cell CPT – qHTS for Inhibitors of human tyrosyl-DNA phosphodiesterase 1 (TDP1): qHTS in cells in presence of CPT; chicken DT40 Tdp1-/-;hTDP1 cells + 20 nM CPT, ATP luminescence, 48 h; Potency, µM (doses to about 46.2 µM), usual class: inhibitors; 420,000 tested, 12% active; AID 686979, 2013; also: nearly all actives have a fitted effect of over 55% in size
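Chicken DT40 Tdp1-/- cells complemented with human TDP1, 400 cells/well, exposed to compounds plus 20 nM camptothecin for at least 48 h at 37 C; viability read as ATP content by CellTiter-Glo luminescence.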
A number is an active result; 0 = inactive; ? = inconclusive; - = no result shown; [ ] = dose if it differs, or a comment. This is a sample that favours compounds with a hit; in the whole collection about 17% have one here. Calls follow the shape of the dose curve; as a rule, active = well fitted curve in the direction sought with a large enough effect; inconclusive = small, poorly fitted or top-dose-only effect, or another doubt; inactive = no such curve, though single readings can be large; an effect the other way counts as inactive or inconclusive.

SMILES | HepG2 tox | TGFb SMAD3 inh | HT1080 IDH1KD tx | HT1080NT lethal | TDP1 cell noCPT | TDP1 cell CPT
COc1ccc(COc2cc(-c3cccc(OC)c3)nc3ccc(NC(=O)c4ccc(Cl)cc4)cc23)cc1 | 0 | 0 | ? | ? | 16.4µM | ?
CCc1ccccc1NC(=O)Nc1nnc(N2CCCC2)s1 | 0 | 0 | - | - | 0 | 0
CC(=O)Nc1ccc(Cl)c(-c2nc3ncccc3o2)c1 | 0 | 0 | 0 | 0 | 0 | 0
Cc1cc(NC(=O)CSc2nc(C(C)C)nc3c2c(=O)n(C)c(=O)n3C)no1 | 0 | 0 | 0 | 0 | 16µM | 16µM
CCn1cc(Cl)c(C(=O)Nc2c(C)nn(Cc3c(F)c(F)c(F)c(F)c3F)c2C)n1 | 0 | 0 | 0 | 0 | ? | 15µM
COc1ccc(N/C(C)=C/C(=S)Nc2ccccc2)cc1 | 0 | ? | 0 | 0 | ? | 10µM
COc1ccc(OC)c(CNC(=O)Cn2nc(C)c3nn(-c4ccc(Cl)cc4)c(C)c3c2=O)c1 | 0 | 0 | - | - | 18µM | 23µM
COc1cc(C(=O)Nc2ccc3nc4n(c(=O)c3c2)CCCCC4)cc(OC)c1OC | 0 | 0 | 18.4µM | ? | 23.1µM | ?
Cc1nn(C(=O)c2ccc(Cl)cc2)c(C)c1S(=O)(=O)N1CCOCC1 | 0 | 0 | - | - | 0 | 0
CN1CCCCC1C(=O)N1CCC(Oc2cccc(CN3CCN(c4ccccn4)CC3)c2)CC1 (configuration not stated) | - | - | - | - | ? | 0[9.04 µM]
CCOC(=O)C1=CCC(c2cccs2)N(S(=O)(=O)c2ccc(C)cc2)C1 (configuration not stated) | 0 | ? | ? | ? | ? | ?
CCOC(=O)C1(Cc2ccccc2)CCN(Cc2ccc3c(c2)OCCO3)CC1 | 0 | 0 | 0 | 0 | 0 | 0
COc1cccc(CNC(=O)CCC2CCCN(C(=O)c3cc4ccccc4o3)C2)c1 (configuration not stated) | 0 | 0 | 0 | 0 | 13µM | ?
CCOC(=O)N1CCc2c(sc(NCc3ccc(N(C)C)cc3)c2C(=O)Nc2ccccc2OCC)C1 | 0 | 0 | - | - | 8.2µM | ?
CCN1C(=O)C(=O)N(CC(=O)NC(C)CCc2ccccc2)C1=O (configuration not stated) | 0 | 0 | 0 | 0 | 0 | 0
Nc1ccc(O)c2c1C(=O)c1ccccc1C2=O | 0 | 0 | 0 | ? | ? | ?
O=C(NCC(=O)N1CCCC1)NN=Cc1ccccc1O | 0 | 0 | 0 | 0 | ? | ?
CC(=O)Nc1ccc(S(=O)(=O)N(C)CC(=O)OCC(=O)c2ccc[nH]2)cc1 | 0 | 0 | 0 | 0 | 0 | 0
Cc1nn(CC(=O)NCc2ccc(OC(C)C)cc2)c(=O)c2c(C)n(-c3ccc(Cl)cc3)nc12 | 0 | 0 | - | - | ? | ?
Cc1[nH]n2c(=O)cc(-c3ccccc3Cl)nc2c1-c1ccccc1 | 0 | ? | - | - | 2.59µM | 9.2µM
O=[N+]([O-])c1ccc(NN=Cc2ccccc2O)nc1 | 0 | ? | 7.31µM | ? | 5.8µM | 5.8µM
CC(=O)N(c1ccc2oc(=O)sc2c1)S(=O)(=O)c1ccccc1 | 0 | 0 | 0 | 0 | 10µM | ?
N#Cc1c(NCc2ccccc2)ccnc1NCc1cccnc1 | 0 | 0 | 0 | 0 | 8.2µM | 23µM
COC(=O)c1ccc(NC(=O)C(=O)NCC(c2cccnc2)N2CCc3ccccc32)cc1 (configuration not stated) | 0 | ? | - | - | 16µM | 15µM
COc1ccc(C(=O)NCC(c2cccs2)N2CCc3ccccc32)c(OC)c1 (configuration not stated) | 0 | ? | 0 | 0 | 14.6µM | ?
SMILES | HepG2 tox | TGFb SMAD3 inh | HT1080 IDH1KD tx | HT1080NT lethal | TDP1 cell noCPT | TDP1 cell CPT
O=C(COC(=O)c1ccccc1C(=O)c1ccc(Cl)cc1)NCCc1ccccc1 | 0 | ? | 0 | 0 | ? | ?
CC(=O)c1ccc(Nc2nc(C(N)COCc3ccccc3)cs2)cc1 (configuration not stated) | 0 | 0 | 0 | 0 | ? | 23µM
CC(=O)Nc1nonc1NC(C)=O | 0 | 0 | 0 | 0 | 0 | 0
O=S(O)CO | - | - | - | - | 0 | 0
COc1cccc(/C=N/Nc2nn3cnnc3c3ccccc23)c1 | 0 | 0 | 0 | 0 | 21µM | 13µM
CC(=O)c1ccc(NS(=O)(=O)c2ccc([N+](=O)[O-])cc2)cc1 | 0 | 0 | 0 | 0 | 0 | 0
Cc1ccc(NS(=O)(=O)c2ccc(-c3coc(C)n3)cc2)c(Cl)c1 | 0 | 0 | 0 | 0 | ? | ?
COc1ccc(-n2c(SC)nc3sc4c(c3c2=O)CCN(C)C4)cc1 | 0 | 0 | 0 | 0 | 11.6µM | ?
Cc1cc(C)cc(OCC(=O)NCC2(N3CCOCC3)CCCCC2)c1 | 0 | 0 | - | - | 26µM | ?
CN(c1ccccc1)S(=O)(=O)c1cccc(C(=O)NNC(=O)c2ccccc2)c1 | 0 | 0 | 0 | 0 | 16µM | 16µM
Cc1ccc(-n2nc(C(=O)NC(C)C)c(=O)n(C)c2=O)cc1 | 0 | 0 | - | - | 0 | 0
CCOc1ccccc1NC(=O)Cn1nnc(C(=O)NCc2ccco2)c1N | 0 | ? | 0.0411µM | ? | 0.0231µM | 0.0092µM
CC(C)N1CCc2c(sc(NC(=O)c3ccc(S(=O)(=O)N(C)CC4CCCO4)cc3)c2C(N)=O)C1 (configuration not stated) | 0 | 0 | 0 | 0 | 0 | 0
CCN1CCN(c2c(S(=O)(=O)c3ccc(C)c(C)c3)cnc3ccc(F)cc23)CC1 | 0 | 0 | 0 | 0 | ? | ?
COc1cccc(CNC(=O)Cc2csc3ccccc23)c1OC | 0 | - | - | - | ? | ?
C=CCn1cc(/C=N/Nc2nc3ccccc3[nH]2)c2ccccc21 | 0 | ? | 16µM | 21µM | ? | ?
COc1ccccc1CCn1cnc2c3cc(C)ccc3n(C)c2c1=O | 0 | 0 | 0 | 0 | 12µM | 18µM
OC(Cc1ccncc1)(c1ccccc1)c1ccccc1 | 0 | 0 | 0 | 0 | ? | ?
CN(C(=O)CSc1nc2ccccc2o1)C1CCCCC1 | 0 | 0 | 0 | 0 | 29.1µM | ?
CC(C)(C)n1nnnc1C(c1cccs1)N(Cc1ccccc1)Cc1ccco1 (configuration not stated) | 0 | ? | 0 | 0 | 16µM | ?
CCN(CC)c1cc(C)c2cc(NC(=O)c3ccccc3F)ccc2n1 | 0 | 0 | 0 | 0 | 29µM | 21µM
COc1ccc(NS(=O)(=O)c2ccc(N3CCOCC3)c(N)c2)cc1 | 0 | 0 | 0 | 0 | 1.2µM | 2.6µM
CN(C)c1ccc(/C=C2\C=Cc3ccccc32)cc1F | 0 | 0 | - | - | ? | ?
